In PubChem BioAssay:

The compounds below were run against Mitogen-activated protein kinase 7 (Homo sapiens) (UniProt Q13164) (assay: Gal4-ERK5 driven luciferase induction – cell-based, HTS, primary screen (AID 1508626;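 also: luciferase driven by Gal4-ERK5 fusion binding five Gal4 sites before minimal TATA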)). Conditions: HeLa Gal4-ERK5 transactivation, 18 h, at 5 µM, hits give high values;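 active = luciferase signal above three times the same-plate solvent-only control wells; inactive = the rest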.
Chain of Mitogen-activated protein kinase 7 (Homo sapiens) (Q13164 whole entry, looked up, the tested form may be a part): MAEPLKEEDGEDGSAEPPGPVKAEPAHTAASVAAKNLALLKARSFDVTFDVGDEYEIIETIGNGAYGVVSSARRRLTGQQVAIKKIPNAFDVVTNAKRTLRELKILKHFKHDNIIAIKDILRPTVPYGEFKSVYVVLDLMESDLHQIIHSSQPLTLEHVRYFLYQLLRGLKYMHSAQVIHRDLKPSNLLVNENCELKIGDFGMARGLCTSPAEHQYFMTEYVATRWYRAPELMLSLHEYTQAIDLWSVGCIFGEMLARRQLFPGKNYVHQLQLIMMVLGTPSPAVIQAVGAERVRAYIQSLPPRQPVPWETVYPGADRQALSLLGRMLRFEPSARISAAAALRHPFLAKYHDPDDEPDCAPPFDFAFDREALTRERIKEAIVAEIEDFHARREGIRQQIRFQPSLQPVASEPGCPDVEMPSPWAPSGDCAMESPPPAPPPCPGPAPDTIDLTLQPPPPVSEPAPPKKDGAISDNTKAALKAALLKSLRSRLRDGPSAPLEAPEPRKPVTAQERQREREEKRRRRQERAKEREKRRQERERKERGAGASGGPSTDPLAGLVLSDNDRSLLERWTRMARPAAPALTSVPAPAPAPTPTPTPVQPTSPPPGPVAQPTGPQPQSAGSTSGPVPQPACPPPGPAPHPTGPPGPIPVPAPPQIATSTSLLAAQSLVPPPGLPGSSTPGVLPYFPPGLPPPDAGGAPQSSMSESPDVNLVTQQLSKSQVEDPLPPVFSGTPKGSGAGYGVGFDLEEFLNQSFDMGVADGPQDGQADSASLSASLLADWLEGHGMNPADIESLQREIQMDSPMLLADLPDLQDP

Luciferase signal, inactive:
CC1(C)C(=O)C=C[C@@]2(C)C1C=C[C@]1(C)C2CC[C@@]2(C)[C@H](c3ccoc3)OC(=O)C3OC321 (stereo partly specified) 40 AU, COc1cc(O)c2c(=O)c(O)c(-c3ccc(O)c(O)c3)oc2c1 144 AU, CC(=O)NC(Cc1c[nH]c2ccccc12)C(=O)O (stereo unspecified) 64 AU, O=C1C=C(O)c2ccccc2C1=O 44 AU, COc1c(-c2ccccc2)oc2c(ccc3occc32)c1=O 36 AU, COc1cc2ccc(=O)oc2c(O)c1O 76 AU, C=C(C)CCCC(C)CCOC(C)=O (stereo unspecified) 68 AU, C/C(=C\CO)CCC[C@H](C)CCC[C@H](C)CCCC(C)C 72 AU, N[C@@H](CSCSC[C@H](N)C(=O)O)C(=O)O 300 AU, C[C@@H]1O[C@@H](Oc2c(-c3ccc(O)c(O)c3)oc3cc(O)cc(O)c3c2=O)[C@H](O)[C@H](O)[C@H]1O 52 AU, C[C@H]1C(=O)CC[C@@H]2[C@]1(C)CC[C@H]1[C@@]2(C)CC[C@@]2(C)[C@@H]3CC(C)(C)CC[C@]3(C)CC[C@]12C 88 AU, COc1ccc(-c2coc3cc(OC)cc(OC)c3c2=O)cc1 60 AU, COc1ccc(-c2cc(=O)c3cc(OC)ccc3o2)cc1 40 AU, COc1cc(C)c(C(=O)O)c(O)c1 80 AU, CC(C)=CCC/C(C)=C\CO 60 AU, C=C1[C@@H]([C@@]2(C)C=CC(=O)C(C)(C)[C@@H]2CC(=O)OC)CC[C@@]2(C)C(c3ccoc3)OC(=O)[C@H]3O[C@]132 (stereo partly specified) 20 AU, CCC(C)C(=O)OC1[C@@H]2CC3=C4CC(=O)O[C@@H](c5ccoc5)[C@]4(C)CCC3[C@@](C)(C2=O)[C@@H](CC(=O)OC)C1(C)C (stereo partly specified) 116 AU, COC(=O)C[C@H]1C(C)(C)C2(O)OC34CC2C(=O)[C@]1(C)C3CC[C@]1(C)C4=CC(=O)O[C@H]1c1ccoc1 (stereo partly specified) 20 AU, CC1(C)C[C@@H]2C(=O)CC[C@H]3O[C@]3(C)CC[C@H]21 44 AU, CN1CCCC1c1cccnc1 (stereo unspecified) 56 AU, C[C@@H]([C@H]1OC(C)(C)[C@@H](O)[C@H]1O)[C@@H]1CC[C@]2(C)C3=CC[C@H]4C(C)(C)C(=O)CC[C@]4(C)[C@H]3CC[C@@]12C 44 AU, CCOC(=O)c1c(C)cc(OC)cc1O 84 AU, CC(C)c1c(O)ccc2c1CCC1[C@@](C)(C=O)CCC[C@]21C (stereo partly specified) 16 AU, N[C@@H](CCC(=O)N[C@@H](CSC(CC(=O)O)C(=O)O)C(=O)NCC(=O)O)C(=O)O (stereo partly specified) 68 AU, CC(C)[C@@H](C)/C=C/[C@@H](C)[C@H]1CC[C@H]2C3=CC=C4C[C@@H](O)CC[C@]4(C)[C@H]3CC[C@]12C 96 AU, Cc1cc(=O)c2c(O)cc(O)c(C)c2o1 132 AU
